TDP1 cell CPT: growth inhibition of DT40 Tdp1-/-;hTDP1 cells with camptothecin (screen for TDP1 inhibitors) | chicken DT40 Tdp1-/-;hTDP1 cells + 20 nM CPT, ATP luminescence, 48 h | Potency, µM (doses to about 46.2 µM), inactives show at the top dose activity change, negative = growth inhibition, hits mostly inhibitors | actives 12% (n = 420,000); also: potency is read from the fitted curve at half-maximal effect; nearly all actives have a fitted effect of over 55% in size
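Cell growth measured by CellTiter-Glo luminescence after a minimum 48 h, 37 C compound exposure with 20 nM CPT in Tdp1-knockout DT40 cells stably expressing hTDP1, seeded 400/well; qHTS titration format.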
IL1B secr inh: inflammasome signaling inhibition, IL-1 beta readout | THP-1 LPS/ATP IL-1B secretion, AlphaLISA, 16 h; hits give low values | activity change, % at 57.5 µM | actives 4.7% (n = 360,000) | AID 743279; in the data active = activity change below about -50%; inconclusive = mostly about -30% to -49%
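THP-1 cells pretreated 1 hr with compounds (up to 57.5 uM final), then stimulated with LPS (250 ng/mL final) plus ATP (1.25 mM final); secreted IL-1B measured by AlphaLISA after 16 hr, decreased signal indicating inhibition.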
DT40 TDP1 no CPT: qHTS for Inhibitors of human tyrosyl-DNA phosphodiesterase 1 (TDP1): qHTS in cells in absence of CPT; DT40 Tdp1-/- hTDP1 cells, no CPT, ATP luminescence, 48 h; Potency, µM (series often up to 46.2 µM), inactives show top-dose activity change, negative = growth inhibition, most hits filed as inhibitors; actives 15% (n = 420,000); also: potency is read from the fitted curve at half-maximal effect; nearly all actives have a fitted effect of over 55% in size
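A cellular qHTS used chicken DT40 cells lacking endogenous Tdp1 but carrying stably transfected human TDP1. Compounds were applied without camptothecin, and cell growth kinetics were judged by ATP-dependent luminescence after ≥48 hr.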
TDP1 inh: inhibitors of human tyrosyl-DNA phosphodiesterase TDP1. Q9NUW8. recombinant TDP1, AlphaScreen DNA substrate cleavage. Potency, µM (highest dose often 130 µM), inactives show top-dose activity change, negative = inhibition, most hits filed as inhibitors. actives 0.28% (n = 350,000); also: potency is read from the fitted curve at half-maximal effect; nearly all actives have a fitted effect of over 40% in size
Target sequence (Q9NUW8 whole entry, looked up): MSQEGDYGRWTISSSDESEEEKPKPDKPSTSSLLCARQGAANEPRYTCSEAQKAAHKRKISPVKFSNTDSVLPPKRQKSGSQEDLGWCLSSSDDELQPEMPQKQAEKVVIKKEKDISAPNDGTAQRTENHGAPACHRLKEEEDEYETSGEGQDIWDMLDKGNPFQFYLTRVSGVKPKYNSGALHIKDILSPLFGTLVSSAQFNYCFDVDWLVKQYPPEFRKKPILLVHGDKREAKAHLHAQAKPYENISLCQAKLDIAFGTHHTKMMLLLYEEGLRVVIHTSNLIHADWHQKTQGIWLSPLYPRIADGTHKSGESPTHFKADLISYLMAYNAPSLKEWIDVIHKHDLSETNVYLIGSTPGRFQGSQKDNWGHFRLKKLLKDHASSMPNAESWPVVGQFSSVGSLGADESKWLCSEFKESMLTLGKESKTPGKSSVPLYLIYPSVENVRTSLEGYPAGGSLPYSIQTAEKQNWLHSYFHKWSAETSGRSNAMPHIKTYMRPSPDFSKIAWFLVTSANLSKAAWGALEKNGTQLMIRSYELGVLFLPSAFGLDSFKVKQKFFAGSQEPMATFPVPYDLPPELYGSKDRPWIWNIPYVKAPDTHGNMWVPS
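E. coli-derived human Tdp1, 1 nM final. Cpd preinc 15 min RT; substrate 15 nM final, 5 min RT; AS bead mix 10 ug/ml final, 10 min RT. Signal loss = tyrosine-FITC cleavage. No-enzyme wells = max signal.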
Six1-Eya2 inh: inhibitors of human Six1/Eya2 interaction. actives 0.56% (n = 360,000). activity change, % (concentration not given with the values). Q15475+O00167. AlphaScreen GST-Six1/His-Eya2 binding, biochemical; hits give low values; in the data active = activity change below about -65%; inconclusive = mostly about -30% to -63%
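AlphaScreen luminescence read after one hour at 37 °C in darkness. Pin-transferred compounds met GST-Six1 and His-Eya2 protein (5X stock 250 nM/500 nM) plus glutathione donor and Ni-chelate acceptor beads (5X, 50 ug/mL).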
CtBP-E1A blk: inhibitors of CtBP/E1A interaction; AlphaScreen GST-E1A/His-CtBP binding, 1536-well; hits give low values; activity change, % (concentration not given with the values); actives 0.49% (n = 340,000); AID 651724; in the data active = activity change below about -65%; inconclusive = mostly about -30% to -63%
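Steps: dispense buffer (Tris pH 8.0, NaCl 300 mM, TCEP 1 mM, BSA, Tween 20); add 5X protein mix (GST-E1A, His-CtBP, 125 nM each); pin 23 nL compound; 2 h at 37 °C, dark; add 5X beads (50 ug/mL); 1 h; read.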
Numbers without * were called inactive; i = inactive; ? = inconclusive; · = no result given; [ ] = remark or other dose. An excerpt weighted towards active compounds, which were near 18% of everything screened. Unless noted, calls follow the shape of the dose curve; as a rule, active = well fitted curve in the direction sought with a large enough effect; inconclusive = small, poorly fitted or top-dose-only effect, or another doubt; inactive = no such curve, though single readings can be large; an effect the other way counts as inactive or inconclusive. % is scaled to controls: 0 for no effect and ±100 for the full control effect.

SMILES	TDP1 cell CPT	IL1B secr inh	DT40 TDP1 no CPT	TDP1 inh	Six1-Eya2 inh	CtBP-E1A blk
Cc1[nH][nH]c(=O)c1C(c1c(C)[nH][nH]c1=O)c1cn(Cc2ccccc2Cl)c2ccccc12	5.8µM*	0	5.2µM*	10%	-13	-2
COc1cccc(C(C(=O)NC2CCCC2)N(Cc2ccccc2OC)C(=O)c2ccco2)c1 (stereo not drawn)	?	-9	?	-2%	-3	-1
COc1ccc(CNC(=O)c2ccc3c(c2)N(C)CCS3)cc1	-11%	-25	-19%	·	-12	-13
COc1cc(OC)cc(N(C(=O)C2COc3ccccc3O2)C(C(=O)NC2CCCCC2)c2ccc(O)cc2)c1 (stereo not drawn)	?	-60*	?	3%	3	6
CN(C)C(=O)C1Cc2ccccc2CN1S(=O)(=O)c1cccs1 (stereo not drawn)	5%	24	-2%	-3%	16	4
CC(CC(=O)Nc1ccc2c(c1)c(=O)n(C)n2-c1ccccc1)c1ccccc1 (stereo not drawn)	5.2µM*	73	5.2µM*	·	-3	4
O=[N+]([O-])c1ccccc1/C=C/C=N/Nc1ccc(S(=O)(=O)Nc2ccc(Cl)cc2)cc1[N+](=O)[O-]	16µM*	-14	18µM*	8%	?	?
Nc1ncnc(Nc2ccccc2Oc2ccccc2)n1	-1%	12	-3%	·	-7	8
COc1ccc2[nH]c3c(N4CCc5ccccc5C4)ncnc3c2c1	1.2µM*	-97*	1.3µM*	6%	-20	-22
CCOC(=O)C1=CN(Cc2cccc(-c3ccc4c(c3)OCO4)c2)S(=O)(=O)N(C)C1C (stereo not drawn)	?	-6	23µM*	-3%[56.1 µM]	-3	2
COc1ccc(NC(=O)c2cncc(Br)c2)cc1S(=O)(=O)N1CCCCC1	?	-11	21µM*	1%	-13	-18
Cc1cc(Cl)c(OCCn2ccnc2)c(Br)c1	12µM*	9	?	3%	-4	6
O=C1NC(c2ccc(Cl)cc2)Oc2ccccc21 (stereo not drawn)	-1%	-14	-2%	2%	-6	·
O=C(Nc1ccon1)c1ccc(Cl)c(S(=O)(=O)N2CCCCC2)c1	?	i	23µM*	5%	-28	0
Cc1nn(C)c(C(=O)NC(=S)Nc2ccccc2Br)c1Cl	5%	?	13%	2%	12	6
COCc1cc(C)nc(OCC(=O)N/N=C/c2ccc(O)cc2O)c1C#N	-2%	50	?	8%	-84*	-88*
Cc1ccc(-c2nc3n(n2)C(=O)CC(c2ccc(C)cc2)S3)cc1 (stereo not drawn)	21%	·	-3%	·	·	·
CC(=O)c1ccc(N2CCN(C(=O)c3ccc(S(=O)(=O)NCc4ccco4)cc3)CC2)cc1	21µM*	-27	16µM*	3%	-9	-7
COc1ccc(C#Cc2cccc(-c3nc(C(=O)NCCCN4CCOCC4)cc4c3[C@H](CCO)N(S(=O)C(C)(C)C)C4)c2)cc1OC (stereo partly drawn)	?	-27	23µM*	·	-25	-12
CN(C)/C=C/C(=O)c1cccc([N+](=O)[O-])c1	19%	4	-29%	3%	-1	·
COc1ccccc1Cc1c(C2CCCCC2)nc2ccc(C)cn12	21µM*	-17	23µM*	·	-15	0
COc1cc(NC(=O)CN2C(=O)CCc3cc(Br)ccc32)cc(OC)c1OC	?	·	?	2%	·	·
CCN(CC)CCN1C(=O)C(=O)/C(=C(/O)c2cnn(-c3ccccc3)c2C)C1c1ccc(C)o1 (stereo not drawn)	-14%	0	-1%	-1%	-1	-4
N#C/C(=C\c1cc([N+](=O)[O-])ccc1Cl)C(N)=O	2.6µM*	-89*	2.9µM*	1%	-4	0
Cc1cccc(Cc2c(C)nc3nc(SCC(=O)NCc4ccccc4)nn3c2C)c1	21µM*	·	?	-6%	·	·
SMILES	TDP1 cell CPT	IL1B secr inh	DT40 TDP1 no CPT	TDP1 inh	Six1-Eya2 inh	CtBP-E1A blk
Cn1cc(/C=N/Nc2ccccc2)c2ccccc21	?	49	?	10%	-1	3
COc1ccc(-c2oc3cccnc3c2C#CC2(O)CCCCC2)cc1	?	-56*	23µM*	·	9	-13
CCCOc1ccc(C(=O)c2ccccc2C(=O)OC2CCOC2=O)cc1OCCC (stereo not drawn)	1%	22	3%	0%	-3	-3
O=c1[nH]c(=O)n(Cc2ccco2)c2c1C(C(F)(F)F)(C(F)(F)F)N=C(C1CCCCC1)N2	?	6	-18%	0%	4	4
COc1ccc(/C=C(\NC(=O)c2cccs2)C(=O)NN)cc1OC	11%	-4	1%	·	-4	0
CCOc1cc(C)cc2oc(=O)cc(-c3ccccc3)c12	13µM*	32	21µM*	-6%	8	16
COCCCNC(=O)CCCN1C(=O)c2cccnc2Sc2ccccc21	-6%	0	4%	·	4	-1
Cc1ccc(P(=O)(OCCN2CCOCC2)C(C)(C)C)o1 (stereo not drawn)	1%	31	-6%	0%	3	26
COc1cc(NC(=O)CN(c2ccc(C)cc2)S(=O)(=O)c2cccc3nonc23)cc(OC)c1	?	·	18µM*	2%	·	·
CCc1ccc(-c2cc(C)no2)cc1S(=O)(=O)N1CCN(c2ccccc2)CC1	16µM*	0	?	4%	-18	-17
Cc1ccc(C(=O)NCC#N)cc1	?	-15	?	3%	-1	1
CCCNC(=O)C1(C)CCCN(C(=O)c2cccc(OC(F)(F)F)c2)C1 (stereo not drawn)	-26%	21	?	·	3	2
O=C(O)CCn1cc(/C=C\C(=O)c2ccc(Cl)cc2)c(-c2cccc(Br)c2)n1	?	-93*	18µM*	5%	-5	0

Screening results from PubChem BioAssay.
